Reference: PubChem BioAssay AID1159580 (chemical genetic matrix, 2015)
“And” between values parts separate entries of the source, which are not always exact repeats. Equal entries are not always repeated. About 2,000 (36%) of roughly 5,500 compounds were called active. Another 18% or so got no clear call; they are omitted. Cut-off read from the data, not from the text of the source: active = normalized growth mostly below about 0.91 (no sharp cut-off); inconclusive = no clear call, values can overlap the other calls; inactive = mostly above about 0.92. The list shows a part of the results.

Assay: chemical genetic growth profiling, strain panel (AID 1159580);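 note: tested at 20 µM; growth read once vehicle control cultures reached saturation at 30 °C; 1 = growth at the plate median or of vehicle wells; lower values mean less growth of the strain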
Settings: growth OD

Measured: normalized growth

N[C@@H]1CONC1=O
inactive: S. cerevisiae deletion strains, locus YAL021C, strain ccr4, hits give low values 0.982 | S. cerevisiae deletion strains, locus YAL026C, strain drs2, hits give low values 0.977 | S. cerevisiae deletion strains, locus YAL030W, strain snc1, hits give low values 0.973 | S. cerevisiae deletion strains, locus YBL061C, strain skt5, hits give low values 0.963 | S. cerevisiae deletion strains, locus YBR009C, strain hhf1, hits give low values 1.02 | S. cerevisiae deletion strains, locus YBR021W, strain FUR4, hits give low values 1.01 | S. cerevisiae deletion strains, locus YBR023C, strain chs3, hits give low values 0.975 | S. cerevisiae deletion strains, locus YBR171W, strain sec66, hits give low values 0.974 | S. cerevisiae deletion strains, locus YBR229C, strain ROT2, hits give low values 1.01 | S. cerevisiae deletion strains, locus YBR231C, strain swc5, hits give low values 1.01 | S. cerevisiae deletion strains, locus YBR279W, strain paf1, hits give low values 0.964 | S. cerevisiae deletion strains, locus YCL011C, strain gbp2, hits give low values 0.969 | S. cerevisiae deletion strains, locus YCL016C, strain dcc1, hits give low values 0.953 | S. cerevisiae deletion strains, locus YCL029C, strain bik1, hits give low values 1.01 | S. cerevisiae deletion strains, locus YCL069W, strain vba3, hits give low values 0.98 | S. cerevisiae deletion strains, locus YCR088W, strain abp1, hits give low values 0.981 | S. cerevisiae deletion strains, locus YDL005C, strain med2, hits give low values 0.958 | S. cerevisiae deletion strains, locus YDL035C, strain GPR1, hits give low values 1.03 | S. cerevisiae deletion strains, locus YDL040C, strain nat1, hits give low values 0.971 | S. cerevisiae deletion strains, locus YDL074C, strain BRE1, hits give low values 1.02 | S. cerevisiae deletion strains, locus YDL101C, strain DUN1, hits give low values 1.02 | S. cerevisiae deletion strains, locus YDL185W, strain tfp1, hits give low values 1.02 | S. cerevisiae deletion strains, locus YDL192W, strain arf1, hits give low values 1.01 | S. cerevisiae deletion strains, locus YDR001C, strain nth1, hits give low values 0.986 | S. cerevisiae deletion strains, locus YDR069C, strain doa4, hits give low values 1.01 | S. cerevisiae deletion strains, locus YDR101C, strain arx1, hits give low values 1 | S. cerevisiae deletion strains, locus YDR137W, strain rgp1, hits give low values 1.01 | S. cerevisiae deletion strains, locus YDR159W, strain sac3, hits give low values 0.995 | S. cerevisiae deletion strains, locus YDR162C, strain NBP2, hits give low values 1.03 | S. cerevisiae deletion strains, locus YDR195W, strain ref2 0.983 | S. cerevisiae deletion strains, locus YDR297W, strain sur2, hits give low values 0.993 | S. cerevisiae deletion strains, locus YDR318W, strain mcm21, hits give low values 1.02 | S. cerevisiae deletion strains, locus YDR334W, strain swr1, hits give low values 0.97 | S. cerevisiae deletion strains, locus YDR335W, strain msn5, hits give low values 0.991 | S. cerevisiae deletion strains, locus YDR388W, hits give low values 1.01 | S. cerevisiae deletion strains, locus YDR392W, strain spt3, hits give low values 0.934 | S. cerevisiae deletion strains, locus YDR502C, strain sam2, hits give low values 1.02 | S. cerevisiae deletion strains, locus YEL003W, strain gim4, hits give low values 0.992 | S. cerevisiae deletion strains, locus YEL037C, strain rad23, hits give low values 0.982 | S. cerevisiae deletion strains, locus YEL061C, strain CIN8 (second series), hits give low values 1 | S. cerevisiae deletion strains, locus YEL061C, strain CIN8, hits give low values 1.01 | S. cerevisiae deletion strains, locus YER015W, strain faa2, hits give low values 0.99 | S. cerevisiae deletion strains, locus YER016W, strain bim1, hits give low values 0.946 | S. cerevisiae deletion strains, locus YER110C, hits give low values 1.02 | S. cerevisiae deletion strains, locus YER111C, strain swi4, hits give low values 0.992 | S. cerevisiae deletion strains, locus YER155C, strain BEM2 (second series), hits give low values 1.03 | S. cerevisiae deletion strains, locus YER155C, strain BEM2, hits give low values 0.999 | S. cerevisiae deletion strains, locus YER167W, strain BCK2, hits give low values 1.01 | S. cerevisiae deletion strains, locus YFR010W, strain ubp6, hits give low values 0.997 | S. cerevisiae deletion strains, locus YGL078C, strain dbp3, hits give low values 1.01 | S. cerevisiae deletion strains, locus YGL086W, strain mad1, hits give low values 1.01 | S. cerevisiae deletion strains, locus YGL167C, strain pmr1, hits give low values 0.987 | S. cerevisiae deletion strains, locus YGL173C, strain kem1, hits give low values 0.984 | S. cerevisiae deletion strains, locus YGL227W, strain vid30, hits give low values 0.961 | S. cerevisiae deletion strains, locus YGL240W, strain doc1, hits give low values 1.01 | S. cerevisiae deletion strains, locus YGL248W, strain PDE1, hits give low values 1.01 | S. cerevisiae deletion strains, locus YGL253W, strain hxk2, hits give low values 0.969 | S. cerevisiae deletion strains, locus YGR135W, strain pre9, hits give low values 1.02 | S. cerevisiae deletion strains, locus YGR252W, strain gcn5, hits give low values 1.02 | S. cerevisiae deletion strains, locus YHR013C, strain ard1, hits give low values 0.964 | S. cerevisiae deletion strains, locus YHR027C, strain rpn1, hits give low values 1 | S. cerevisiae deletion strains, locus YHR030C, strain SLT2, hits give low values 1.01 and 1.03 | S. cerevisiae deletion strains, locus YHR079C, strain IRE1 (second series), hits give low values 1.01 | S. cerevisiae deletion strains, locus YHR079C, strain IRE1, hits give low values 1.03 | S. cerevisiae deletion strains, locus YHR094C, strain hxt1, hits give low values 1.01 | S. cerevisiae deletion strains, locus YHR129C, strain ARP1, hits give low values 1.01 | S. cerevisiae deletion strains, locus YHR142W, strain chs7, hits give low values 0.981 | S. cerevisiae deletion strains, locus YHR200W, strain rpn10, hits give low values 1.01 | S. cerevisiae deletion strains, locus YIL066C, strain RNR3, hits give low values 1.03 | S. cerevisiae deletion strains, locus YIL073C, strain SPO22, hits give low values 1.02 | S. cerevisiae deletion strains, locus YIL125W, strain kgd1, hits give low values 1.02 | S. cerevisiae deletion strains, locus YIR030C, strain dcg1, hits give low values 1.04 | S. cerevisiae deletion strains, locus YJL092W, strain hpr5, hits give low values 0.992 | S. cerevisiae deletion strains, locus YJL095W, strain BCK1 (second series), hits give low values 0.975 | S. cerevisiae deletion strains, locus YJL095W, strain BCK1, hits give low values 1.02 and 1.03 | S. cerevisiae deletion strains, locus YJL115W, strain asf1, hits give low values 0.968 | S. cerevisiae deletion strains, locus YJL129C, strain trk1, hits give low values 0.977 | S. cerevisiae deletion strains, locus YJL134W, strain LCB3, hits give low values 1.01 | S. cerevisiae deletion strains, locus YJL154C, strain vps35, hits give low values 0.985 | S. cerevisiae deletion strains, locus YJL164C, strain tpk1, hits give low values 1 | S. cerevisiae deletion strains, locus YJL166W, strain qcr8, hits give low values 0.998 | S. cerevisiae deletion strains, locus YJL168C, strain set2, hits give low values 1.01 | S. cerevisiae deletion strains, locus YJL187C, strain SWE1 (second series), hits give low values 1.05 | S. cerevisiae deletion strains, locus YJR043C, strain POL32, hits give low values 1 | S. cerevisiae deletion strains, locus YJR066W, strain TOR1, hits give low values 0.979 | S. cerevisiae deletion strains, locus YJR075W, strain HOC1, hits give low values 1.02 | S. cerevisiae deletion strains, locus YKL009W, strain mrt4, hits give low values 1.03 | S. cerevisiae deletion strains, locus YKL068W, hits give low values 1.01 | S. cerevisiae deletion strains, locus YKL085W, strain MDH1 (second series), hits give low values 1.05 | S. cerevisiae deletion strains, locus YKL085W, strain MDH1, hits give low values 1.05 | S. cerevisiae deletion strains, locus YKL160W, strain elf1, hits give low values 0.935 | S. cerevisiae deletion strains, locus YKR001C, strain vps1, hits give low values 1.02 | S. cerevisiae deletion strains, locus YKR026C, strain gcn3, hits give low values 0.986 | S. cerevisiae deletion strains, locus YKR091W, strain srl3, hits give low values 0.983 | S. cerevisiae deletion strains, locus YLL001W, strain dnm1, hits give low values 1.01 | S. cerevisiae deletion strains, locus YLL026W, hits give low values 0.983 | S. cerevisiae deletion strains, locus YLL041C, strain sdh2, hits give low values 0.975 | S. cerevisiae deletion strains, locus YLR027C, strain aat2, hits give low values 0.997 | S. cerevisiae deletion strains, locus YLR039C, strain RIC1, hits give low values 0.975 | S. cerevisiae deletion strains, locus YLR058C, strain SHM2, hits give low values 1.02 | S. cerevisiae deletion strains, locus YLR102C, strain apc9, hits give low values 1.01 | S. cerevisiae deletion strains, locus YLR113W, strain HOG1, hits give low values 1.03 | S. cerevisiae deletion strains, locus YLR221C, strain rsa3, hits give low values 1.03 | S. cerevisiae deletion strains, locus YLR258W, strain gsy2, hits give low values 0.97 | S. cerevisiae deletion strains, locus YLR262C, strain YPT6 (second series), hits give low values 1 | S. cerevisiae deletion strains, locus YLR262C, strain YPT6, hits give low values 1.01 | S. cerevisiae deletion strains, locus YLR268W, strain sec22, hits give low values 1.02 | S. cerevisiae deletion strains, locus YLR320W, strain mms22, hits give low values 0.997 | S. cerevisiae deletion strains, locus YLR330W, strain CHS5, hits give low values 1.01 | S. cerevisiae deletion strains, locus YLR342W, strain FKS1 (second series), hits give low values 1.02 | S. cerevisiae deletion strains, locus YLR342W, strain FKS1, hits give low values 0.99 | S. cerevisiae deletion strains, locus YLR357W, strain rsc2, hits give low values 0.948 | S. cerevisiae deletion strains, locus YLR370C, strain arc18, hits give low values 0.968 | S. cerevisiae deletion strains, locus YLR371W, strain rom2, hits give low values 0.998 | S. cerevisiae deletion strains, locus YLR384C, strain iki3, hits give low values 0.991 | S. cerevisiae deletion strains, locus YLR418C, strain cdc73, hits give low values 1.06 | S. cerevisiae deletion strains, locus YML016C, strain PPZ1, hits give low values 1.01 | S. cerevisiae deletion strains, locus YML032C, strain rad52, hits give low values 1.01 | S. cerevisiae deletion strains, locus YML120C, strain ndi1, hits give low values 0.994 | S. cerevisiae deletion strains, locus YML124C, strain tub3, hits give low values 1.02 | S. cerevisiae deletion strains, locus YMR058W, strain fet3, hits give low values 1.03 | S. cerevisiae deletion strains, locus YMR078C, strain ctf18, hits give low values 1.02 | S. cerevisiae deletion strains, locus YMR125W, strain sto1, hits give low values 0.968 | S. cerevisiae deletion strains, locus YMR129W, hits give low values 0.969 | S. cerevisiae deletion strains, locus YMR205C, strain PFK2, hits give low values 0.994 | S. cerevisiae deletion strains, locus YMR223W, strain ubp8, hits give low values 1.03 | S. cerevisiae deletion strains, locus YMR231W, strain pep5, hits give low values 0.98 | S. cerevisiae deletion strains, locus YMR307W, strain GAS1, hits give low values 0.923 | S. cerevisiae deletion strains, locus YNL067W, strain RPL9B, hits give low values 1.02 | S. cerevisiae deletion strains, locus YNL071W, strain lat1, hits give low values 0.996 | S. cerevisiae deletion strains, locus YNL183C, strain NPR1, hits give low values 0.973 | S. cerevisiae deletion strains, locus YNL209W, strain ssb2, hits give low values 0.989 | S. cerevisiae deletion strains, locus YNL233W, strain BNI4, hits give low values 1.02 | S. cerevisiae deletion strains, locus YNL248C, strain rpa49, hits give low values 0.94 | S. cerevisiae deletion strains, locus YNL250W, strain rad50, hits give low values 1.01 | S. cerevisiae deletion strains, locus YNL271C, strain bni1, hits give low values 1.02 | S. cerevisiae deletion strains, locus YNL298W, strain CLA4, hits give low values 1.01 | S. cerevisiae deletion strains, locus YNL307C, strain MCK1, hits give low values 1.02 | S. cerevisiae deletion strains, locus YNL322C, strain KRE1 (second series), hits give low values 0.947 | S. cerevisiae deletion strains, locus YNR049C, strain mso1, hits give low values 0.982 | S. cerevisiae deletion strains, locus YNR052C, strain pop2, hits give low values 1.02 | S. cerevisiae deletion strains, locus YOL012C, strain htz1 0.629 | S. cerevisiae deletion strains, locus YOL147C, strain pex11, hits give low values 1.01 | S. cerevisiae deletion strains, locus YOR001W, strain rrp6, hits give low values 1.02 | S. cerevisiae deletion strains, locus YOR061W, strain CKA2, hits give low values 1.02 | S. cerevisiae deletion strains, locus YOR069W, strain VPS5, hits give low values 1.02 | S. cerevisiae deletion strains, locus YOR070C, strain gyp1, hits give low values 0.984 | S. cerevisiae deletion strains, locus YOR080W, strain dia2, hits give low values 0.967 | S. cerevisiae deletion strains, locus YOR083W, strain WHI5, hits give low values 0.908 | S. cerevisiae deletion strains, locus YOR106W, strain vam3, hits give low values 0.937 | S. cerevisiae deletion strains, locus YOR136W, strain idh2, hits give low values 1.02 | S. cerevisiae deletion strains, locus YOR144C, strain elg1, hits give low values 1.02 | S. cerevisiae deletion strains, locus YOR184W, strain ser1, hits give low values 1.02 | S. cerevisiae deletion strains, locus YOR231W, strain MKK1, hits give low values 1.04 | S. cerevisiae deletion strains, locus YOR265W, strain rbl2, hits give low values 0.986 | S. cerevisiae deletion strains, locus YOR270C, strain vph1, hits give low values 1.05 | S. cerevisiae deletion strains, locus YOR290C, strain snf2, hits give low values 0.951 | S. cerevisiae deletion strains, locus YOR316C, strain cot1, hits give low values 1.02 | S. cerevisiae deletion strains, locus YPL051W, strain arl3, hits give low values 0.957 | S. cerevisiae deletion strains, locus YPL078C, strain atp4, hits give low values 0.963 | S. cerevisiae deletion strains, locus YPL106C, strain sse1, hits give low values 0.953 | S. cerevisiae deletion strains, locus YPL240C, strain hsp82, hits give low values 1 | S. cerevisiae deletion strains, locus YPL256C, strain CLN2, hits give low values 1.12 | S. cerevisiae deletion strains, locus YPR119W, strain clb2, hits give low values 1.02 | S. cerevisiae deletion strains, locus YPR141C, strain kar3, hits give low values 1.02 | S. cerevisiae deletion strains, locus YPR163C, strain tif3, hits give low values 1.02 | S. cerevisiae deletion strains, locus YPR167C, strain met16, hits give low values 1.02 | S. cerevisiae deletion strains, strain wtn01, hits give low values 1.02 | S. cerevisiae strains, strain wild type, hits give low values 1.01
